Compound activity deposited in PubChem BioAssay by The Scripps Research Institute Molecular Screening Center.
A selection: hits, their analogues and other compounds. The true share with any hit is near 1.1%.
GALR2 agonist – GALR2 (human) receptor agonism; activation, % (test concentration not listed); O43603; actives 0.48% (n = 140,000); GALR2-expressing cells, agonist activation read-out; in the data active = activation above about 5%, passing the limit was not always enough;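 also: 0% = vehicle buffer wells and 100% = reference agonist at full effect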
Target sequence (O43603 whole entry, looked up): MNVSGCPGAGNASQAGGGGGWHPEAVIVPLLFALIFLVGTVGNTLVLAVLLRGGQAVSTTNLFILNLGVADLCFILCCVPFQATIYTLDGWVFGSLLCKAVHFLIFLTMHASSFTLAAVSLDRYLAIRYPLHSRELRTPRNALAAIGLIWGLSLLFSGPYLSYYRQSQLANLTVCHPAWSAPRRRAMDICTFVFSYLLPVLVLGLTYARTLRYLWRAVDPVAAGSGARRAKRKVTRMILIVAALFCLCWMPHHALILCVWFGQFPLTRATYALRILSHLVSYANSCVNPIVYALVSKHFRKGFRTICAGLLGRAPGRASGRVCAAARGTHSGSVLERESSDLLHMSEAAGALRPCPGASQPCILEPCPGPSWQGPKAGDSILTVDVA
S1P2 antag – blocks the human S1P2 receptor. O95136. cell-based S1P2 antagonist assay, inhibition at 5 uM. inhibition, % at 5 µM. actives 0.21% (n = 97,000). AID 736; in the data active = inhibition above about 45%;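 also: CRE beta-lactamase reporter cells expressing human S1P2 stimulated with S1P; 0% = agonist at EC80 alone and 100% = agonist plus reference antagonist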
GALR2 antag – antagonists of human galanin receptor 2 (GALR2). O43603. GALR2-expressing cells, antagonist mode. inhibition, % at 4 µM. actives 0.39% (n = 140,000). AID 828;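 also: cells stimulated with galanin 1-16 at roughly its EC80; 0% = agonist challenge control and 100% = basal control without agonist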
S1P2 ag – S1P2 (human) receptor agonism. O95136. S1P2-expressing cell line, agonist reporter read-out. activation, % at 4.5 µM. actives 0.46% (n = 97,000). AID 729; in the data active = activation above about 16%;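 also: 0% = vehicle low control and 100% = maximal reference agonist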
GALR2 blk conf – GALR2 (human) antagonism confirmed; shares compounds with GALR2 antag; GALR2-expressing cells, antagonist mode, inhibition; inhibition, % at 4 µM; actives 60% (n = 480); AID 866;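 also: cells stimulated with galanin at about its EC80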
BLA inhib ctr – counter-screen for GALR2 antagonists: beta-lactamase reporter inhibitors; shares compounds with GALR2 antag; CHO NFAT-BLA reporter, beta-lactamase FRET, thapsigargin-stimulated; inhibition, % at 4.2 µM; actives 36% (n = 480); AID 867;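 active = inhibition above the mean inhibition across tested compounds plus 3 SD, cut at about 27% in these data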;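 also: 0% = 500 nM thapsigargin stimulated wells and 100% = unstimulated BSA only wells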
Active calls of the source: *. Rule as the data show it, unless noted: active = inhibition above about 27%; inactive = the rest.

COc1ccc(COc2cc(-c3cccc(OC)c3)nc3ccc(NC(=O)c4ccc(N(C)C)cc4)cc23)cc1 was read as GALR2 agonist -3, GALR2 antag 27*, GALR2 blk conf 16 and BLA inhib ctr 10.
Screening Cc1nn(C)c(C)c1S(=O)(=O)N(CC(=O)NCc1cccs1)c1ccc(C(C)C)cc1 returned GALR2 agonist 0 and GALR2 antag -8.
`Cc1ccc(S(=O)(=O)CC2CSc3nc4ccccc4n32)cc1` (stereo not drawn) gave GALR2 agonist -1, S1P2 antag 58*, GALR2 antag 36*, S1P2 ag -5, GALR2 blk conf 29* and BLA inhib ctr 7.
Cc1ccc2nc(/C(C#N)=C\c3ccc(N4CCOCC4)o3)[nH]c2c1 was read as GALR2 agonist 0, S1P2 antag -27, GALR2 antag 29*, S1P2 ag 0, GALR2 blk conf 23 and BLA inhib ctr 6.
For Cc1ccc(NC(=O)CN(C)C(=O)Cn2ncc(Cl)c(Cl)c2=O)cc1 the results were GALR2 agonist -2, GALR2 antag 60*, GALR2 blk conf 83* and BLA inhib ctr 33*.
For CCOC(=O)N1CCC(N2C(=O)c3ccc(C(=O)Nc4ccc(F)cc4F)cc3C2=O)CC1 the results were GALR2 agonist -1, GALR2 antag 28*, GALR2 blk conf -2 and BLA inhib ctr 0.
For CCOCCCNc1ncnc2c1[nH]c1ccccc12 the results were GALR2 agonist -1, S1P2 antag 20, GALR2 antag 29*, S1P2 ag -5, GALR2 blk conf 25 and BLA inhib ctr 16.
For O=C(N/C=N/OCc1ccc(Cl)cc1Cl)NOCc1ncc(C(F)(F)F)cc1Cl the results were GALR2 agonist -1, S1P2 antag -16, GALR2 antag -15 and S1P2 ag 1.
Cc1ccc(-n2c(-c3ccc(Br)cc3)c[n+]3c2CCc2ccc4cccnc4c2-3)cc1 was read as GALR2 agonist 1, S1P2 antag 88*, GALR2 antag 59*, S1P2 ag -6, GALR2 blk conf 31* and BLA inhib ctr 61*.
`O=C(CN1C(=O)NC2(CCc3ccccc32)C1=O)Nc1ccc(N2CCOCC2)cc1` (stereo not drawn) gave GALR2 agonist -3, S1P2 antag -16, GALR2 antag -2 and S1P2 ag 1.
For Cc1ccc(NC(=O)CCCCCCCCCCC2COCCO2)c(C)c1 (stereo not drawn) the results were GALR2 agonist -2 and GALR2 antag -5.
Screening O=C1C(Nc2ccccc2)=C/C(=N/S(=O)(=O)c2cccs2)c2ccccc21 returned GALR2 agonist 5.5*, GALR2 antag 88*, GALR2 blk conf 67* and BLA inhib ctr 71*.
`CCSc1nc2[nH]ncc2c(=O)[nH]1` gave GALR2 agonist -1 and GALR2 antag 2.
For CCOC(=O)c1cnn(-c2nc3c(C)cccc3s2)c1C the results were GALR2 agonist -4, S1P2 antag 6, GALR2 antag 32*, S1P2 ag -4, GALR2 blk conf -1 and BLA inhib ctr 4.
For COc1ccc(Nc2cc(C(=O)NCCCN3CCN(C)CC3)c3ccccc3n2)cc1 the results were GALR2 agonist -2, S1P2 antag 12, GALR2 antag 4 and S1P2 ag -3.
`CCOC(=O)c1cc([N+](=O)[O-])c([N+](=O)[O-])cc1NC(C)=O` gave GALR2 agonist -1, GALR2 antag 41*, GALR2 blk conf 48* and BLA inhib ctr 7.
For Oc1ccccc1/C=N/Nc1ncc(Br)cn1 the results were GALR2 agonist -1 and GALR2 antag 8.
`CC(=O)c1c(C)[nH]c(C(=O)OCc2ccccc2)c1C` gave GALR2 agonist -1 and GALR2 antag 4.
Screening CCOc1cnn(-c2cc(Oc3ccc(C)cc3)ncn2)c(=O)c1Cl returned GALR2 agonist -1, S1P2 antag 1, GALR2 antag 28*, S1P2 ag -6, GALR2 blk conf 3 and BLA inhib ctr 10.
Screening Cc1ccc2nc(NNC(=O)c3ccc(S(=O)(=O)N4CCc5ccccc5C4)cc3)sc2c1 returned GALR2 agonist -3 and GALR2 antag -3.
For O=C1/C(=C/c2cccnc2)CCC/C1=C\c1cccnc1 the results were GALR2 agonist -1 and GALR2 antag 23.
`COc1cc(-c2nn3c(COc4ccccc4)nnc3s2)cc(OC)c1OC` gave GALR2 agonist -1 and GALR2 antag 11.
`O=[N+]([O-])c1ccc(N/N=C/c2c[nH]c3ccccc23)cc1` gave GALR2 agonist -4, S1P2 antag 34, GALR2 antag 36*, S1P2 ag -11, GALR2 blk conf 25 and BLA inhib ctr 30*.
For COc1ccc(O)c(/C=N/NC(=S)Nc2cccc(S(=O)(=O)N(C)C)c2)c1 the results were GALR2 agonist -1, GALR2 antag 35*, GALR2 blk conf 21 and BLA inhib ctr 13.
For CCOCC(=O)Nc1nnc(COC)s1 the results were GALR2 agonist 0, S1P2 antag 1, GALR2 antag -2 and S1P2 ag -4.
CCOC(=O)C1=C(O)c2ccccc2C(=O)/C1=C\c1ccc(C)cc1 was read as GALR2 agonist -1, GALR2 antag 30*, GALR2 blk conf 15 and BLA inhib ctr 14.
CC(NC(=O)CN(C)Cc1nc2ccccc2c(=O)[nH]1)c1ccccc1 (stereo not drawn) was read as GALR2 agonist -3, S1P2 antag -9, GALR2 antag 36*, S1P2 ag -4, GALR2 blk conf 3 and BLA inhib ctr 4.
O=C(/C=C/c1ccc(Cl)c([N+](=O)[O-])c1)Nc1ccc(NC(=O)c2ccco2)cc1 was read as GALR2 agonist -1, GALR2 antag 33*, GALR2 blk conf 18 and BLA inhib ctr 2.
Cc1ccc(C2CC(=O)Nc3cc4c(cc32)OCO4)o1 (stereo not drawn) was read as GALR2 agonist -2, S1P2 antag -17, GALR2 antag 34*, S1P2 ag -5, GALR2 blk conf 1 and BLA inhib ctr 1.
For CC[C@@H](NS(=O)(=O)c1ccc(C)cc1)C(=O)Oc1ccc2c3c(c(=O)oc2c1)CCC3 the results were GALR2 agonist 1 and GALR2 antag -27.
For COc1ccc(CCNC(=O)C(C)Sc2ccc(C)cc2)cc1OC (stereo not drawn) the results were GALR2 agonist 0 and GALR2 antag -17.
COc1ccc(OC)c(NC(=O)c2cnc(Nc3ccccc3OC)c3ccccc23)c1 was read as GALR2 agonist 1 and GALR2 antag -7.
COc1cccc(C2C(C(=O)Nc3ccccc3)=C(C)N=c3s/c(=C/c4ccc(OCC(=O)O)cc4)c(=O)n32)c1 (stereo not drawn) was read as GALR2 agonist 1 and GALR2 antag 13.
For Cc1cc(/C=N/n2cnnc2)c(C)n1-c1ccc(OCc2ccc(Cl)cc2)cc1 the results were GALR2 agonist 1, S1P2 antag 77*, GALR2 antag 45*, S1P2 ag -7, GALR2 blk conf 40* and BLA inhib ctr 19.
Screening Cc1ccccc1OCC(=O)Nc1ccc(S(=O)(=O)Nc2ccccn2)cc1 returned GALR2 agonist 0 and GALR2 antag 8.
`N=c1c(C(=O)NC2CCCC2)cc2c(=O)n3ccccc3nc2n1C1CCCC1` gave GALR2 agonist 3, S1P2 antag -11, GALR2 antag -9 and S1P2 ag 6.
